Our source for the fluorescence inhibition and growth inhibition values is PubChem BioAssay AID1159583 (ICCB-Longwood Screening Facility, Harvard Medical School, 2016).

Where “and” joins values, the source holds several entries; their conditions need not be identical. Equal values may be shown once. About 310 (0.1%) of roughly 300,000 compounds were called active. No stated cut-off is given here; in the data, active means fluorescence inhibition mostly above about 23% (no sharp cut-off); inactive means mostly below about 17%. Many of the other results were omitted from the sample, so actives are more common in it than they were.

The nature of the experiment: hypoxia reporter signal reduction in M. tuberculosis – fluorescence, absorbance growth readout, primary screen (AID 1159583). The settings on record: M. tuberculosis hypoxia-regulated fluorescent reporter, stronger effect = higher value, concentration not given here; growth inhibition: measured here: M. tuberculosis growth (absorbance).
For the compound `O=C(CC(=O)NC1CCCCC1)NN=Cc1ccccc1Cl`, the fluorescence inhibition is 2.92% (inactive) and the growth inhibition is 1.5%.

`COc1ccc(C(=O)NN=Cc2ccc(OC(=O)c3cccc4ccccc34)c([N+](=O)[O-])c2)cc1`: the fluorescence inhibition was 8.45% (inactive) and the growth inhibition turned out to be 6.08%.

As to `CCOc1cccc(C=NN2C(C)CCCC2C)c1O` (configuration not stated), the fluorescence inhibition is -2.33% (inactive) and the growth inhibition was determined as -0.595%.

Turning to `CN1CC2C3C(=O)N(C)C(=O)C3[C@](C)(C1=O)N2C(=O)c1ccc(Cl)c(Cl)c1` (some centres not stated), the fluorescence inhibition was 18.2% (inactive) and the growth inhibition amounted to 5.39%.

In the case of `Oc1ccc(C=NNC(=S)Nc2cccnc2)c(O)c1O`, the fluorescence inhibition was 19% (inactive) and the growth inhibition is 3.53%.

`COc1cc(C=NNC(=S)NCc2ccccc2)ccc1OCC#N`: the fluorescence inhibition was 8.67% (inactive) and the growth inhibition worked out at 7.58%.

On to `COC(=O)c1ccc(C=NN2C(C)CCCC2C)cc1` (configuration not stated), for which the fluorescence inhibition was 12.1% (inactive) and the growth inhibition came to 0.227%.

Take `CC(=NNC(=O)c1ccn(C)n1)c1cccc(NC(=O)c2ccncc2)c1`: the fluorescence inhibition was -2.04% (inactive) and the growth inhibition amounted to 6.06%.

For `C=C1CCN(C(C)C(=O)NCc2ccc(OC)cc2)S(=O)(=O)c2ccccc21` (configuration not stated), the fluorescence inhibition was 19.8% (inactive) and the growth inhibition is 12.8%.

On to `CC(=NNc1nc(C)cc(-c2ccccc2)n1)c1ccc(C)o1`, for which the fluorescence inhibition was 5.64% (inactive) and the growth inhibition came to 13.1%.

As to `O=C(O)c1cccc2c1-c1ccccc1C2=NNc1ccccc1`, the fluorescence inhibition is 1.02% (inactive) and the growth inhibition is -10.1%.

In the case of `COc1ccc(Cl)cc1NC(=O)CC(C)=NNC(=O)COc1ccc(C)cc1`, the fluorescence inhibition is 13.3% (inactive) and the growth inhibition is 3.14%.

With `COC(=O)C1=C(C)N(Cc2ccccc2)C(=NCc2ccco2)NC1c1cccc(F)c1` (configuration not stated), the fluorescence inhibition is -3.36% (inactive) and the growth inhibition was 4.01%.

Regarding `Cn1cc([N+](=O)[O-])c(C(=O)NN=Cc2ccc([N+](=O)[O-])cc2)n1`, the fluorescence inhibition is -5.59% (inactive) and the growth inhibition was 5.33%.

For the compound `CN1C(=O)C(=NOC(=O)c2ccccc2Cl)c2ccccc21`, the fluorescence inhibition is 12.3% (inactive) and the growth inhibition amounted to 3.63%.

Turning to `CCOC(=O)C1C2COc3ccccc3C2N2C(=O)N(c3cccc(F)c3)C(=O)[C@@]12C` (some centres not stated), the fluorescence inhibition was -2.44% (inactive) and the growth inhibition was 3.57%.

As to `COC(=O)c1ccc2[nH]c(C(C)O)c(C(C)O)c2c1` (configuration not stated), the fluorescence inhibition is -12.5% (inactive) and the growth inhibition is 0.422%.

With `CCC(C)CCN1C(Nc2ccccc2)=NCC1CC(C)C` (configuration not stated), the fluorescence inhibition was 2.94% (inactive) and the growth inhibition was found to be 9.85%.

As for `N#CC(=NNc1cccc(F)c1)C(=O)C1CC1`, the fluorescence inhibition is 0.893% (inactive) and the growth inhibition worked out at -0.741%.

As to `O=C(NC1CCCCC1)C1CC=CC2CCN(C3CCCCC3)C(=O)C21` (configuration not stated), the fluorescence inhibition was 8% (inactive) and the growth inhibition is 14.6%.

Regarding `O=C(CCCCCCCCC(=O)NN=Cc1ccco1)NN=Cc1ccco1`, the fluorescence inhibition was -1.23% (inactive) and the growth inhibition amounted to 5.53%.

`Nc1cnnc(NN=Cc2ccccc2)c1Cl`: the fluorescence inhibition is 7.6% (inactive) and the growth inhibition came to 4.96%.

In the case of `CSc1ccc(C=NNC(=O)CNc2ccc3ccccc3c2)cc1`, the fluorescence inhibition was 3.37% (inactive) and the growth inhibition came to -2.84%.

Consider `O=C(NN=Cc1ccccc1)C(O)c1ccccc1` (configuration not stated), for which the fluorescence inhibition was -2.65% (inactive) and the growth inhibition was -6.95%.

Consider `Cc1cccc(C=NNC(=O)CN2CCCCCCC2)c1`, for which the fluorescence inhibition was 2.65% (inactive) and the growth inhibition is 8.69%.

Regarding `COC(=O)c1ccc(C=NNC(=O)c2ccc3nc[nH]c3c2)cc1`, the fluorescence inhibition was 3.23% (inactive) and the growth inhibition turned out to be -1.77%.

`C=CCn1c(SCc2ccc(C(=O)NCCO)cc2)nc2ccccc2c1=O`: the fluorescence inhibition was 9.54% (inactive) and the growth inhibition was 8.96%.

Consider `O=C(O)CC1c2cc(C(F)(F)F)ccc2S(=O)(=O)N1C1CCCCC1` (configuration not stated), for which the fluorescence inhibition is 13.2% (inactive) and the growth inhibition is 14.6%.

With `CC1CN=C(Nc2ccccc2)N1CCCC1CCCCC1` (configuration not stated), the fluorescence inhibition is 7.1% (inactive) and the growth inhibition was 4.93%.

For the compound `Cc1ccc(C(=O)ON=Cc2ccc3c(c2)OCO3)cc1`, the fluorescence inhibition is 2.14% (inactive) and the growth inhibition is 12.4%.

In the case of `O=C1/C(=C\c2cccnc2)CN(Cc2ccccc2)C/C1=C\c1cccnc1`, the fluorescence inhibition was 53.7% (active) and the growth inhibition was 35.7%.

On to `Cc1ccccc1C1=N/C(=C/c2cccnc2)C(=O)O1`, for which the fluorescence inhibition is -4.88% (inactive) and the growth inhibition was 6.23%.

On to `CC=CC=CC(=O)Nc1cccc(C2=NOC3(C2)CC(C(N)=O)N(C(=O)c2ccccc2C(=O)c2ccccc2)C3)c1` (configuration not stated), for which the fluorescence inhibition is -0.767% (inactive) and the growth inhibition was 8.5%.

Consider `COc1ccc(C=NNc2c(Cl)cc(Cl)cc2Cl)cc1CN1CCOCC1`, for which the fluorescence inhibition is -4.05% (inactive) and the growth inhibition is 12.6%.

Regarding `COc1ccc(N(CC(=O)NN=C(C)c2cccs2)S(=O)(=O)c2ccccc2)cc1Cl`, the fluorescence inhibition was -6% (inactive) and the growth inhibition is -2.78%.

As for `CC(C)(C)OC(=O)CC1CC=CCC(CC(=O)NC(CO)Cc2ccccc2)C(=O)NC(C(C)(C)C)COC1=O` (configuration not stated), the fluorescence inhibition is 0.171% (inactive) and 3.19% (inactive); the growth inhibition is 4.91% and 7.16%.

In the case of `Cc1ccc(F)c(C2C3C=CCC[C@@]3(C)C(=O)N2Cc2ccccc2)c1` (some centres not stated), the fluorescence inhibition is 0.237% (inactive) and the growth inhibition was 4.91%.

With `O=C1CSC(=S)N1N=Cc1ccc(C(F)(F)F)cc1`, the fluorescence inhibition was 17.6% (inactive) and the growth inhibition is 14.7%.

`C=CCc1cccc(C=Nc2nc3ccccc3n2CC)c1O`: the fluorescence inhibition was 7.78% (inactive) and the growth inhibition amounted to 3.33%.

With `CC(C)c1ccc(NC(=O)NC2CCCCC2)cc1`, the fluorescence inhibition is 20.8% (active) and the growth inhibition is 53%.

For `CC(NCCN1CCOCC1)=C(C#N)C(N)=O`, the fluorescence inhibition was 7.39% (inactive) and the growth inhibition worked out at 4.01%.
